Sampled rows, rich in hits. Any-hit rate of the full collection: about 19%.
HT1080 IDH1KD tx: qHTS for induction of synthetic lethality in tumor cells producing 2HG: qHTS for the HT-1080-IDH1KD cell line. HT-1080 IDH1 knockdown viability, ATP luminescence, 48 h. hit rate 2% among 360,000. Potency, µM (doses to about 46.1 µM), for the others: at the highest dose activity, negative = toxicity, hits mostly cytotoxic;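 further: potency means the concentration at half of the fitted maximal effect; 0% = DMSO wells and -100% = cell-free medium wells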
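Viability of IDH1-knockdown HT-1080 fibrosarcoma cells was assessed by CellTiter-Glo after 48 h at 37 °C with titrated compound; concentration-effect curves were classified by fit quality and response size.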
DT40 TDP1 no CPT: qHTS for Inhibitors of human tyrosyl-DNA phosphodiesterase 1 (TDP1): qHTS in cells in absence of CPT. DT40 Tdp1-/- hTDP1 cells, no CPT, ATP luminescence, 48 h. Potency, µM (series often up to 46.2 µM), for inactives: top-dose activity change, negative = growth inhibition, most hits filed as inhibitors. hit rate 15% among 420,000. AID 686978, 2013; further: potency means the concentration at half of the fitted maximal effect; nearly all actives have a fitted effect of over 55% in size
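Compound effects on proliferation are scored in DT40 Tdp1-/-;hTDP1 cells in the absence of CPT. ATP levels (CellTiter-Glo luminescence) are recorded after a ≥48 hr, 37 °C incubation.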
IL1B secr inh: qHTS for Inhibitors of Inflammasome Signaling: IL-1-beta AlphaLISA Primary Screen. THP-1 LPS/ATP IL-1B secretion, AlphaLISA, 16 h; active compounds read low. activity change, % at 57.5 µM. hit rate 4.7% among 360,000; in the data active means activity change below about -50%; inconclusive means mostly about -30% to -49%
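Secreted IL-1B measured by AlphaLISA bead assay after 16 h compound exposure of THP-1 cells; compounds (final up to 57.5 uM) added 1 h before LPS (250 ng/mL) and ATP (1.25 mM) stimulation; lower signal means less secretion.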
ELG1 DNA repair: qHTS screen for small molecules that inhibit ELG1-dependent DNA repair in human embryonic kidney (HEK293T) cells expressing luciferase-tagged ELG1. HEK293T ELG1-luciferase reporter, luminescence, 16 h; DNA damage induced by 5-fluorouridine. Potency, µM (highest dose often 46.1 µM), without a hit: at the top dose activity change, negative = inhibition, usual class: inhibitors. hit rate 2.3% among 330,000. AID 504467, 2011; further: potency means the concentration at half of the fitted maximal effect; nearly all actives have a fitted effect of over 55% in size
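In this reporter screen, reduction of luminescence relative to DMSO vehicle indicated activity. Compounds and 5-fluorouridine were added together to 2,000 cells per well, incubated for 16 hr at 37 °C, then developed with ONE-Glo.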
HT1080NT lethal: qHTS for induction of synthetic lethality in tumor cells producing 2HG: qHTS for the HT-1080-NT fibrosarcoma cell line; HT-1080-NT fibrosarcoma viability, CellTiter-Glo ATP luminescence, 48 h; Potency, µM (doses to about 46.1 µM), for the others: at the highest dose activity, negative = less viability, usual class: cytotoxic; hit rate 1.6% among 360,000; AID 686970, 2013;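 further: NT is the 2HG producing partner of a matched IDH1 knockdown line; potency means the concentration at half of the fitted maximal effect; 0% = DMSO-treated cells and -100% = media-only wells without cells; nearly all actives have a fitted effect of over 55% in size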
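Compounds were tested in concentration-response format on HT-1080-NT cells for 48 hours at 37 degrees C. Cell viability came from CellTiter-Glo luminescence; curves were classified by r2, response magnitude and activity.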
TDP1 cell CPT: qHTS for Inhibitors of human tyrosyl-DNA phosphodiesterase 1 (TDP1): qHTS in cells in presence of CPT | chicken DT40 Tdp1-/-;hTDP1 cells + 20 nM CPT, ATP luminescence, 48 h | Potency, µM (top dose mostly 46.2 µM), without a hit: at the top dose activity change, negative = growth inhibition, usual class: inhibitors | hit rate 12% among 420,000 | AID 686979, 2013; further: potency means the concentration at half of the fitted maximal effect; nearly all actives have a fitted effect of over 55% in size
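Chicken DT40 Tdp1-/- cells stably complemented with human TDP1 were seeded at 400 cells/well in medium containing 20 nM camptothecin, exposed to pin-transferred compounds, and grown at 37 °C for at least 48 hr. Viability was read as ATP luminescence.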
An asterisk follows results filed as active; u = inconclusive; x = no result given; ! = a repeat was not active; [ ] = remark or other dose. Unless noted, the call rests on the fitted dose curve; in most records, active means well fitted curve in the direction sought with a large enough effect; inconclusive means small, poorly fitted or top-dose-only effect, or another doubt; inactive means no such curve, though single readings can be large; an effect the other way counts as inactive or inconclusive. Unless noted, on the % scale 0 is the no-effect control and ±100 the full control effect.

SMILES	HT1080 IDH1KD tx	DT40 TDP1 no CPT	IL1B secr inh	ELG1 DNA repair	HT1080NT lethal	TDP1 cell CPT
CN(C)c1ncc2nc(-c3cc(F)cc(F)c3)c(=O)n(C[C@H]3CCCO3)c2n1	x	19%	x	x	x	-7%
COc1ccc(/C=C2\SC(=Nc3ccccc3)NC2=O)cc1	x	x	x	-17%	x	x
CCCN1C(=O)/C(=C\C=C2/Sc3ccccc3N2CC)SC1=S	x	x	x	5%	x	x
NS(=O)(=O)c1ccc(CCNC(=O)CN2CCN(c3cccc(Cl)c3)CC2)cc1	-13%	16µM*	25	-15%	5%	18µM*
COCCCN=C1NN=C(c2cc(C)n(-c3ccccc3)c2C)CS1	13%	16µM*	39	u	7%	u
Cc1ccc(-n2cccc2/C=C2/C(=N)N3C(=NC2=O)SN=C3S(C)(=O)=O)cc1	8%	-1%	-15	-13%	-5%	19%
Cc1cc(NC(=O)c2ccc(C)s2)n(-c2nc3ccccc3[nH]2)n1	0%	21µM*	-26	u	-7%	u
CN(C)c1ccc(/C=N/n2c(C3CCCCC3)n[nH]c2=S)cc1	-12%	16µM*	-62*	-3%	-16%	u
COc1c2ccoc2nc2c(OC)c(O[C@@H]3O[C@H](C)[C@@H](O)[C@@H](O)[C@H]3O)ccc12	x	-13%[9.04 µM]	x	x	x	6%[9.04 µM]
Cn1c2ccccc2c(=O)c2cc(C#CC3=CCCCC3)ccc21	-6%	18µM*	0	u	4%	7.3µM*
COC(=O)C1=C(C)N(c2cc(Cl)cc(Cl)c2)C(=O)C1	u	8.2µM*	-27	-11%	21µM*	7.3µM*
COc1ccc(OC)c(S(=O)(=O)N2CCC(C(=O)Nc3cccc(C)c3)CC2)c1	-1%	u	u	21µM*	1%	u
CCOC(=O)N1CCN(C(=O)c2ccc3c(c2)N(Cc2ccccc2)CCS3)CC1	1%	26µM*	7	u	3%	u
O=C(COc1ncnc2c1cnn2-c1ccccc1)Nc1ccc(S(=O)(=O)N2CCCCC2)cc1	-17%	u	0	u	-18%	16µM*
COc1ccc(COc2cccnc2N)cc1	-4%	-30%	-1	u	0%	-29%
CCc1cccc(NC(=O)CCCn2nc(C)c3c(C)n(-c4ccccc4)nc3c2=O)c1	6%	-20%	-23	3%	-2%	u
O=C(Oc1ccccc1)N1CCN(C(=O)c2ccco2)CC1	29%	0%	u	13%	27%	10%
Cc1ccc2nc(/N=C(\N)NC(=O)N3c4ccccc4Sc4ccccc43)nc(C)c2c1	-2%	9.2µM*	5	-7%	4%	u
CC(C)(C)c1ccc(C(=O)N2CCC2(C)C(=O)Nc2ccc3nc[nH]c3c2)cc1 (centres undefined)	-22%	18µM*	-18	x	-5%	15µM*
CCCCC[C@@H](C)N1C[C@H](COCc2ccccc2)Oc2cc(N3CC[C@H](N(C)C)C3)ccc2S1(=O)=O	15µM*	18µM*	-82*	x	21µM*	u
C=CCn1c(SCC(=O)Nc2cc(C)on2)nnc1-c1ccccc1F	17%	-25%	-7	-11%	18%	-24%
Cc1ccc(C(C(=O)NC2CCCCC2)N(Cc2ccco2)C(=O)Cn2cnc3ccccc32)cc1 (centres undefined)	u	u	-2	-24%	-21%	18µM*
CCC(=O)Nc1nnc(S(=O)(=O)N(C)c2ccccc2)s1	0%	23%	0	-2%	-4%	-3%
COc1ccc(NC(=O)c2ccc(Cl)c(S(=O)(=O)NCC3CCCO3)c2)c(OC)c1 (centres undefined)	-6%	-10%	-3	-10%	-6%	-19%
CN(C)c1ccc(CN2CCC(C(N)=O)CC2)cc1	-1%	-13%	2	-3%	3%	-8%
SMILES	HT1080 IDH1KD tx	DT40 TDP1 no CPT	IL1B secr inh	ELG1 DNA repair	HT1080NT lethal	TDP1 cell CPT
CCCCCCN(C(=O)CCl)c1ccccc1	u	10µM*	-67*	u	3.7µM*	16µM*
O=C(CCS(=O)(=O)c1ccccc1)Nc1nc(-c2ccccn2)cs1	-7%	13µM*	-7	x	-10%	18µM*
Cc1ccccc1NC(=O)c1sc2nc3c(cc2c1N)CCCC3	x	3.3µM*	x	x	x	u
COc1ccc(CNC(=O)c2c(Nc3ccccc3C)sc(C(=O)c3ccccc3)c2N)cc1	x	5.2µM*	x	x	x	u
Cn1c(N/N=C2\CCCc3ccccc32)nc2c1c(=O)n(Cc1ccccc1)c(=O)n2C	9%	u	23	-17%	4%	23µM*
CC1(C(=O)NCc2ccccc2)Cc2c(-c3ccc4c(c3)OCO4)ccnc2O1 (centres undefined)	u	0.82µM*	73	x	u	0.65µM*
COc1ccc(C(=O)NCCNc2nc3c(C)cccc3cc2C#N)cc1OC	-6%	-21%	-27	u	-8%	-26%
Cc1ccc(/C([O-])=C(/C(=S)NCc2ccc3c(c2)OCO3)[n+]2ccc(N(C)C)cc2)c(C)c1	-4%	u	-68*	-4%	-4%	u
C=CC[C@@H](CC(=O)N(CCO)Cc1ccccc1)C(=O)N[C@@H](COC(=O)[C@@H](CC=C)Cc1ccc(F)cc1)Cc1ccccc1	u	21µM*	-68*	u	u	21µM*
CC(=O)c1ccc(NC(=O)CN2C(=O)COc3ccc(S(=O)(=O)N4CCCC4)cc32)cc1	7%	u	-19	u	4%	u
COc1ccc(-c2nnc(SCc3cc(=O)c4cc(C)cc(C)c4[nH]3)n2C)cc1	x	18µM*	x	x	x	23µM*

High-throughput results from PubChem BioAssay.
